The results in this text go back to PubChem BioAssay (NCATS).

Experiment [1] concerns the target Peroxisome proliferator-activated receptor gamma (Homo sapiens) (UniProt P37231). The experiment is described as follows: qHTS assay for small molecule agonists of peroxisome proliferator-activated receptor gamma signaling (AID 588536; active = well fitted curve in the direction sought with a large enough effect in the signal ratio, with a control signal flat, not every such curve was filed as active; the % refers to the signal ratio;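 note: 0% = DMSO basal wells and 100% = rosiglitazone at 2 µM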). An outline of the steps: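 Cells were plated and held 6–6.5 h at 37 C, then compounds were added as a titration series. After a further 16 h, CCF4 dye was loaded for 2 h at room temperature and emission at 460/530 nm recorded.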

The target in experiment [2] is Vitamin D3 receptor (Homo sapiens) (UniProt P11473). Briefly: qHTS assay for small molecule antagonists of vitamin D receptor signaling (AID 588541; calls by dose curve;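 note: receptor activated by calcitriol during compound treatment; series mostly up to about 77 µM; % is set by controls: 0 for no effect and ±100 for the full control effect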). An outline of the steps: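 VDR-UAS-bla HEK293T cells (2000/well, 2% charcoal-stripped FBS) were treated with titrated compounds plus 1-alpha,25-dihydroxyvitamin D3 (50 nM or 3 nM final) for 16 h at 37 C. CCF4 beta-lactamase fluorescence was read; Hill fits gave IC50.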
Sequence of Vitamin D3 receptor (Homo sapiens) (P11473 whole entry, looked up): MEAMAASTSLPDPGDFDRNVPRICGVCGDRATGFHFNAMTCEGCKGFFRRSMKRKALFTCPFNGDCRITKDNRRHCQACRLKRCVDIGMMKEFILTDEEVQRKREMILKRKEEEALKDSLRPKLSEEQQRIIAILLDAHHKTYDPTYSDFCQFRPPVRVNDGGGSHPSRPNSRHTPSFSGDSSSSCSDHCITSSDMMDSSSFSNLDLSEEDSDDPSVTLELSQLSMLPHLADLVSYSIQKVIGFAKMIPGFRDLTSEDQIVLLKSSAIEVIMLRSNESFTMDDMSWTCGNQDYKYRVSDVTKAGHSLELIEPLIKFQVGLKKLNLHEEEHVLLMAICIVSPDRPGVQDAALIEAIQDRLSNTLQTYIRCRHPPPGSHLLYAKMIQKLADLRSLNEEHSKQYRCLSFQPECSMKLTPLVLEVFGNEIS
A general note: Quantitative high-throughput screening tests each substance at several concentrations.

Experiment [3] has the same target. Briefly: qHTS assay for small molecule agonists of vitamin D receptor signaling (AID 588543; calls by dose curve;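 note: 0% = DMSO basal and 100% = reference agonist control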). An outline of the steps: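 GeneBLAzer VDR-UAS-bla HEK293T cells in 2% charcoal-stripped FBS medium were dosed with compound titrations for 16 h at 37 °C; CCF4 β-lactamase readout (405 nm ex, 460/530 nm em). EC50 and efficacy from Hill fits, normalized to 50 nM calcitriol (100%) and DMSO (0%).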

A short description of experiment [4]: qHTS assay for small molecule agonists of retinoid X receptor alpha signaling (AID 588544; calls by dose curve;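 for activation: 0% = DMSO basal wells and 100% = reference agonist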). The conditions noted are these: HEK293T RXRa-UAS-bla, beta-lactamase reporter, 18 h; 530 nm emission.
In experiment [5] the target is Retinoic acid receptor RXR-alpha (Homo sapiens) (UniProt P19793). Described as above.
Sequence of Retinoic acid receptor RXR-alpha (Homo sapiens) (P19793 whole entry, looked up): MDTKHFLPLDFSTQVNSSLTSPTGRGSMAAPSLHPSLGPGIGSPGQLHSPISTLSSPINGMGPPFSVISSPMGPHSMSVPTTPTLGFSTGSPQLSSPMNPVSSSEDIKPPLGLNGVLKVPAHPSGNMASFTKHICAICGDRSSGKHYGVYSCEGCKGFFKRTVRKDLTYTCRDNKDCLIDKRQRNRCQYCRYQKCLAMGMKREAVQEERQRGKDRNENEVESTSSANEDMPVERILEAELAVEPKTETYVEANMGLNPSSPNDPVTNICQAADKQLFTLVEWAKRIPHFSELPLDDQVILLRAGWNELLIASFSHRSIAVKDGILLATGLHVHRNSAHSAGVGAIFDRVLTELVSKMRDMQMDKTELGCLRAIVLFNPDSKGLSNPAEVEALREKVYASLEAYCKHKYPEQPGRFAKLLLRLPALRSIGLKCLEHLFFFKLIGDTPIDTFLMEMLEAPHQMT
The target of experiment [6] is Thyroid hormone receptor beta (Homo sapiens) (UniProt P10828). The experiment is described as follows: qHTS assay for small molecule agonists of thyroid hormone receptor beta signaling (AID 588545; calls by dose curve;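 note: 0% = DMSO only and 100% = 10 nM T3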). In a few lines:
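Beta-lactamase reporter activity under TR response element control is measured in HEK 293 cells after 18 hrs compound exposure. Signal is ratiometric CCF4 fluorescence, 460/530 nm.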

A short description of experiment [7]: qHTS assay for small molecule antagonists of retinoid X receptor alpha signaling (AID 588546).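 Note: cells stimulated with 9-cis-retinoic acid as agonist; % is set by controls: 0 for no effect and ±100 for the full control effect.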 The conditions noted are these: HEK293T RXRa-UAS-bla, beta-lactamase ratio, antagonist mode; measured here: W530 green channel, cytotoxicity proxy. An outline of the steps: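 Beta-lactamase reporter inhibition, read as CCF4 fluorescence ratio (ex 405, em 460/530 nm) after 2 h at RT. HEK293T UAS-bla cells, 2500/well, were stimulated with 9-cis-RA at 500 or 100 nM final alongside test compound for 18 h at 37 C.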

The target of experiment [8] is Thyroid hormone receptor beta (Homo sapiens) (UniProt P10828). Briefly: qHTS assay for small molecule antagonists of thyroid hormone receptor beta signaling (AID 588547; active = well fitted inhibition curve with a large enough effect in the signal ratio, with a control signal flat, not every such curve was filed as active; the % refers to the signal ratio;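 note: cells stimulated with 0.4 nM T3 agonist during compound exposure; series mostly up to about 77 µM; % is set by controls: 0 for no effect and ±100 for the full control effect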). The conditions noted are these: TR-UAS-bla HEK293, beta-lactamase ratio, antagonist mode, 18 h. An outline of the steps: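 TR-UAS-bla GripTite HEK293 cells in 2% charcoal/dextran FBS medium were preincubated 4 h at 37 C, given compound (0.59 nM to 92 uM) plus 0.4 nM T3 (final) for 18 h, then CCF4 for 2 h at RT; Hill fit gave IC50.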
Sequence of Thyroid hormone receptor beta (Homo sapiens) (P10828 whole entry, looked up): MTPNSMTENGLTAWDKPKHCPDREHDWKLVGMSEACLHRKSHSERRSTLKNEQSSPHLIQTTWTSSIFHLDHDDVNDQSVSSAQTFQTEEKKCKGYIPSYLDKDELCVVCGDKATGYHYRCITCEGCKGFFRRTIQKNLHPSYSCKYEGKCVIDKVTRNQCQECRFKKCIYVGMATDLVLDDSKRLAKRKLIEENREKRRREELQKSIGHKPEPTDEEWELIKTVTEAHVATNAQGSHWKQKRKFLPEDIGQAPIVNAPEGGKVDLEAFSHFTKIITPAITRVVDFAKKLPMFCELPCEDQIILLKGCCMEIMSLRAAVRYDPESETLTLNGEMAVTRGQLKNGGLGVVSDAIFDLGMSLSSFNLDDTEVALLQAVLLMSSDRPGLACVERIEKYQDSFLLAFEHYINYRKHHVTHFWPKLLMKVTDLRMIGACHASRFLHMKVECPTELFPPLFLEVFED

Experiment [9] deals with Voltage-gated inwardly rectifying potassium channel KCNH2 (Homo sapiens) (UniProt Q12809). Briefly: qHTS Assay for Small Molecule Inhibitors of the Human hERG Channel Activity (AID 588834).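 Note: top concentration of the series differs between compounds; % is set by controls: 0 for no effect and ±100 for the full control effect; lower thallium flux fluorescence means stronger hERG block; nearly all actives have a fitted effect of over 50% in size.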 In a few lines:
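In hERG-transduced U2OS cells, dye-loaded for 1 hr at room temperature in dark, test compounds incubated 10 min at 37 °C before thallium stimulation. AC50 values derived by Hill modelling of concentration-response.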

Experiment [10] can be described thus: qHTS assay for small molecule agonists of the antioxidant response element (ARE) signaling pathway (AID 651741; active = well fitted activation curve with a large enough effect in the signal ratio; the % refers to the signal ratio; note: % of control where 0% means no effect). An outline of the steps: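 Beta-lactamase reporter expression driven by the antioxidant response element in HepG2 cells was detected by fluorescence with LiveBLAzer B/G FRET substrate (2 h, room temperature) following 16 h compound treatment at 37 C.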

The nature of experiment [11]: qHTS assay for small molecule activators of the p53 signaling pathway (AID 651743; active = well fitted activation curve with a large enough effect in the signal ratio, not every such curve was filed as active; the % refers to the signal ratio; note: series mostly up to about 92 µM; % of control where 0% means no effect). Particulars: HCT-116 p53RE-bla, beta-lactamase FRET ratio, 16 h; activation: stronger effect = higher value. An outline of the steps: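 Here HCT-116 cells with an integrated p53-responsive beta-lactamase gene were incubated with compounds (16 hours, 37 C) after a 5-hour plating period; beta-lactamase activity was detected as fluorescence intensity via B/G FRET substrate.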

Experiment [12] in a line: qHTS assay for small molecule disruptors of the mitochondrial membrane potential - 1 hr assay (AID 651754; calls by dose curve; note: % is set by controls: 0 for no effect and ±100 for the full control effect; nearly all actives have a fitted effect of over 35% in size). An outline of the steps: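 In this qHTS format, a 1 hr compound treatment of HepG2 cells precedes Mito-MPS staining, and membrane potential is judged from aggregate (red) against monomer (green) fluorescence intensity.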
Experiment [13] can be described thus: qHTS assay for small molecule disruptors of the mitochondrial membrane potential - 5 hr assay (AID 651755; calls by dose curve; note: % is set by controls: 0 for no effect and ±100 for the full control effect; nearly all actives have a fitted effect of over 40% in size). An outline of the steps: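 Seed HepG2 overnight, add compound, incubate 5 hr at 37C and 5% CO2, stain 30 min with Mito-MPS, then measure monomer (490/535 nm) and aggregate (540/590 nm) fluorescence.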
The target in experiment [14] is Peroxisome proliferator-activated receptor alpha (Homo sapiens) (UniProt Q07869). Briefly: qHTS assay for small molecule agonists of the peroxisome proliferator-activated receptor alpha (PPARalpha) signaling pathway (AID 651778). Note: % of control where 0% means no effect. Particulars: PathHunter PPARalpha complementation, chemiluminescence, 6 h; max response: stronger effect = higher value. In a few lines: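 Cells plated at 2,000/well and held overnight at 37 C, 5% CO2, then compound added by pin tool for 6 hr; after PathHunter detection reagent and 60 min at room temperature, chemiluminescence from enzyme complementation was read.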
Sequence of Peroxisome proliferator-activated receptor alpha (Homo sapiens) (Q07869 whole entry, looked up): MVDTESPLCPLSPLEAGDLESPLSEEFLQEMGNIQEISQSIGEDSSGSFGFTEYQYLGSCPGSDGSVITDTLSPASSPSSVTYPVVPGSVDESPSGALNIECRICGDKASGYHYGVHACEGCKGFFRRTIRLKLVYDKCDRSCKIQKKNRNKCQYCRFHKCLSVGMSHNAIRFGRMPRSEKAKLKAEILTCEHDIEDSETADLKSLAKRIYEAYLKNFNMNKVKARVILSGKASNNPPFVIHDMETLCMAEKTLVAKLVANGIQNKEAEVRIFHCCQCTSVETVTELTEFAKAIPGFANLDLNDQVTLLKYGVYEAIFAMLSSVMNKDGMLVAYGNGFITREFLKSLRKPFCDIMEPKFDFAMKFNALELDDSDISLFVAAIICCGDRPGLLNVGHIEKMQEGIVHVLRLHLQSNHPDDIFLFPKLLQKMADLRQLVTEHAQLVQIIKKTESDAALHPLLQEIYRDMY

Experiment [15] addresses Nuclear receptor ROR-gamma (Homo sapiens) (UniProt P51449). The experiment is described as follows: qHTS assay for small molecule antagonists of the retinoid-related orphan receptor gamma (ROR-gamma) signaling pathway (AID 651802).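 Note: luciferase reporter luminescence driven by ROR response element; series mostly up to about 92 µM; % is set by controls: 0 for no effect and ±100 for the full control effect; nearly all actives have a fitted effect of over 60% in size.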 In a few lines: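 Doxycycline-induced reporter activity in engineered CHO cells (TET-inducible ROR, RORE-LUC) was measured by luminescence after 16hr compound exposure at 37C.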

Experiment [16] can be described thus: qHTS assay for small molecule agonists of the antioxidant response element (ARE) signaling pathway measured by Nrf2-dependant transcriptional activity (AID 720636; active = well fitted curve in the direction sought with a large enough effect in the repeat runs; an effect the other way counts as inactive or inconclusive; note: % of control where 0% means no effect). In a few lines:
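First, ARE-luc HepG2 cells attached for 6 hr at 37 C in 1% dialyzed FBS medium. Next, compound or DMSO was added and incubated 16 hr. Finally, ONE-Glo reagent was added and luminescence measured after 30 min.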

Experiment [17] in a line: qHTS assay for small molecule antagonists of the retinoid-related orphan receptor gamma (ROR-gamma) signaling pathway - cell viability counter screen (AID 720652; active = well fitted curve in the direction sought with a large enough effect in the repeat runs; an effect the other way counts as inactive or inconclusive;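 note: series mostly up to about 92 µM; compound exposure lasted 16 hr before ATP read; % is set by controls: 0 for no effect and ±100 for the full control effect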). In a few lines:
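ATP-based viability readout in the ROR-gamma reporter CHO cells after 16 hr compound exposure under doxycycline induction.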

The nature of experiment [18]: qHTS assay for small molecule agonists of the antioxidant response element (ARE) signaling pathway measured by Nrf2-dependant transcriptional activity - cell viability counter screen (AID 720653; active = well fitted curve in the direction sought with a large enough effect in the repeat runs; an effect the other way counts as inactive or inconclusive; note: % is set by controls: 0 for no effect and ±100 for the full control effect). Particulars: ARE-bla HepG2 viability, CellTiter-Glo ATP luminescence, 16 h; max response: stronger effect = lower value. In a few lines: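 ARE-bla HepG2 cells (2,000/well) rested 5 hrs at 37C/5% CO2, then exposed to compounds in DMSO for 16 hrs. Viability was read in the same wells as intracellular ATP by luminescence, 30 min at room temperature after reagent addition.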

Experiment [19] can be described thus: qHTS assay for cell viability of HEK293 cells (AID 743288). Note: % is set by controls: 0 for no effect and ±100 for the full control effect; nearly all actives have a fitted effect of over 50% in size. The conditions noted are these: ATP luminescence (CellTiter-Glo), 18 h; max response: stronger effect = lower value. In a few lines:
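After 18 h compound exposure at 37 C, parental HEK293 cells (2,000/well) are lysed with CellTiter-Glo and luminescence is read following 30 min at room temperature.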

A short description of experiment [20]: qHTS assay for cell viability of the p53RE-bla HCT-116 cell line (AID 743292). Note: % is set by controls: 0 for no effect and ±100 for the full control effect; nearly all actives have a fitted effect of over 55% in size. In a few lines: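 Quantitative high-throughput format: compounds in DMSO were pinned onto p53RE-bla HCT-116 cells (4,000/well) and incubated 16 h at 37 C. Total intracellular ATP, read by CellTiter-Glo luminescence, reflects viable cell number.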
Experiment [21] is described as follows: NCATS anti-infectives library activity on HEK293 viability as a counter-qHTS vs the C. elegans viability qHTS (AID 1745854). In a few lines: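 Compound titrations (final up to 41.7 uM) were incubated with HEK293 cells for 24 hr at 37C under 5% CO2. Viable cells were quantified with CellTiter-Glo after 10 min at ambient temperature.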
Experiment [22] has as its target Nuclear receptor subfamily 1 group I member 2 (Rattus norvegicus) (UniProt Q9R1A7). Briefly: qHTS assay for small molecule activators of the rat pregnane X receptor (rPXR) signaling pathway (AID 651751; call rule not given here; note: 0% is about no effect). The conditions noted are these: rPXR reporter cells, luciferase (One-Glo), 24 h.
Experiment [23] in a line: qHTS assay for small molecule activators of the human pregnane X receptor (PXR) signaling pathway (AID 720659; call rule not given here; note: 0% is about no effect).

Results filed as inconclusive are left out. Activity calls are given as the source filed them. Unless noted, calls come from the whole dose curve; as a rule, active = well fitted curve in the direction sought with a large enough effect; inconclusive = small, poorly fitted or top-dose-only effect, or another doubt; inactive = no such curve, though single readings can be large; an effect the other way counts as inactive or inconclusive.

Sequence of Voltage-gated inwardly rectifying potassium channel KCNH2 (Homo sapiens) (Q12809 whole entry, looked up): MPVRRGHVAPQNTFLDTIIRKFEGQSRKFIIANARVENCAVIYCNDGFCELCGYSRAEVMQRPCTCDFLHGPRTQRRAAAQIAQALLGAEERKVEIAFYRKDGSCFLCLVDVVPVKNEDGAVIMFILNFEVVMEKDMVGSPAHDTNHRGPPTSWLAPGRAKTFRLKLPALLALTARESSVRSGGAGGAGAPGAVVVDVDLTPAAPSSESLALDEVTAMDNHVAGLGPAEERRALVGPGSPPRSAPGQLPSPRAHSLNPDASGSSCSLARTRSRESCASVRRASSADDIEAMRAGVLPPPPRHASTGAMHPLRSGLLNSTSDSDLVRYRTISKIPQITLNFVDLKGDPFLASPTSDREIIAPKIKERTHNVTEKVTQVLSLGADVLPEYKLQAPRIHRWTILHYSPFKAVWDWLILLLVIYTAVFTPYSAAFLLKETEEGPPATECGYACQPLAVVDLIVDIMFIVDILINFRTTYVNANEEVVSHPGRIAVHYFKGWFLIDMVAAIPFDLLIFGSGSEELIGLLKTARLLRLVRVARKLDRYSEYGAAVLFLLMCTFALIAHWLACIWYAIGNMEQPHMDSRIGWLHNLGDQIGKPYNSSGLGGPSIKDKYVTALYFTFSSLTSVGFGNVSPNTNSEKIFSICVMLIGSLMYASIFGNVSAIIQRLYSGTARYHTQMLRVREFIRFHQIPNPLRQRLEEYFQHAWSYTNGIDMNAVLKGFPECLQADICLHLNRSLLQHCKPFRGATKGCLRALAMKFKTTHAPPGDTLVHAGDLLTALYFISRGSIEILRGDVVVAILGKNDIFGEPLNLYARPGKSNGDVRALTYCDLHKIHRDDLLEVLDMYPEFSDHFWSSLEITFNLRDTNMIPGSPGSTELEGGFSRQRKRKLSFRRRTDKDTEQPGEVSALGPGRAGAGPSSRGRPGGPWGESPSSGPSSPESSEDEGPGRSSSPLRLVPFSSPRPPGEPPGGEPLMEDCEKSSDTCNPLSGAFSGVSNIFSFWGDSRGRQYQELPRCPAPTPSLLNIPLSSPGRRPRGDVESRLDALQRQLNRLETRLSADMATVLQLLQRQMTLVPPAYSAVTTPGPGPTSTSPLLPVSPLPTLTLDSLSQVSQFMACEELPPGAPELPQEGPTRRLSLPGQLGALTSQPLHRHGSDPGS
Sequence of Nuclear receptor ROR-gamma (Homo sapiens) (P51449 whole entry, looked up): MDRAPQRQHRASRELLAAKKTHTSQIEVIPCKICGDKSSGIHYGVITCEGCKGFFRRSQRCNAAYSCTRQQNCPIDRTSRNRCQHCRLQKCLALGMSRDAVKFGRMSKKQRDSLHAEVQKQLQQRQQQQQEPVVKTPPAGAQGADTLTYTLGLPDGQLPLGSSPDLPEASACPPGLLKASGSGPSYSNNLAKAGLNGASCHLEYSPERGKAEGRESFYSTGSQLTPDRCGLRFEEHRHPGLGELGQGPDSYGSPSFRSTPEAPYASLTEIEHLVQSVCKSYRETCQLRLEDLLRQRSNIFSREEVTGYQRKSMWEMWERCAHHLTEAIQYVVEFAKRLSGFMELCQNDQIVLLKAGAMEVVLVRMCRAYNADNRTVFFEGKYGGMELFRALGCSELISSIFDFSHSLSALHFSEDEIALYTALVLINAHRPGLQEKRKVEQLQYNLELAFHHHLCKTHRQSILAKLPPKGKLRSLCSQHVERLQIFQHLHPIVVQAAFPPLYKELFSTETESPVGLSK
Sequence of Peroxisome proliferator-activated receptor gamma (Homo sapiens) (P37231 whole entry, looked up): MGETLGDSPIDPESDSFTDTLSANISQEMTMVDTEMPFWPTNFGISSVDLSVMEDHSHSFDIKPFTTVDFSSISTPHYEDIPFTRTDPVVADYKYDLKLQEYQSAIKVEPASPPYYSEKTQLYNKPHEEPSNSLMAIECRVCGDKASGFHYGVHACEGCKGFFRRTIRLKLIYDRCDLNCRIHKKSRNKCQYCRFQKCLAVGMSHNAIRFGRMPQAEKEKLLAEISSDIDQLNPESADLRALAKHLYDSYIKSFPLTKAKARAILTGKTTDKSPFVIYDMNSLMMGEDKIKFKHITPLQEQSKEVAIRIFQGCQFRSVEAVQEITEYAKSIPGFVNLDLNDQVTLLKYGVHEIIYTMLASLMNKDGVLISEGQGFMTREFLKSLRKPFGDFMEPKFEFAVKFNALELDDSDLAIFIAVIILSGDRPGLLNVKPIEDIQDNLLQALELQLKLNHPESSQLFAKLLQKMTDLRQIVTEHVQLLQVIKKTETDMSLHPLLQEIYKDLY
Sequence of Nuclear receptor subfamily 1 group I member 2 (Rattus norvegicus) (Q9R1A7 whole entry, looked up): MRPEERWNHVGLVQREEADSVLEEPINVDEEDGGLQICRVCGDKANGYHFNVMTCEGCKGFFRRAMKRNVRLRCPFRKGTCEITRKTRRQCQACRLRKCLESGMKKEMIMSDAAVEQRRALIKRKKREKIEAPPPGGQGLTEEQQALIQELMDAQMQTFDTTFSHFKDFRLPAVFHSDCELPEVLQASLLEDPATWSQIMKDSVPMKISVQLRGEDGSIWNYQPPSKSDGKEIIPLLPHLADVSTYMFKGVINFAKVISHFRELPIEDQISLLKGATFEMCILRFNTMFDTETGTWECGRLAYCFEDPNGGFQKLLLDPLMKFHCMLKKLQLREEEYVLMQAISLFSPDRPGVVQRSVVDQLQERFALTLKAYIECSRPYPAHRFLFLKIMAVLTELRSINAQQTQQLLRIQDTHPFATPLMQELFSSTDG

Consider `O=C(/C=C/c1ccc(O)c(O)c1)O[C@@H](C(=O)O)[C@@H](OC(=O)/C=C/c1ccc(O)c(O)c1)C(=O)O`, for which the outcome in experiment [1], in experiment [2], in experiment [3], in [5], in experiment [6] and in experiment [23] was inactive. The max response in [4] was -0.499%; in experiment [7] it was -0.233%; in experiment [14] it was -4.13% (inactive); in experiment [18], 27.4% (inactive); in [19], -0.791% (inactive); in [22], -5.44% (inactive). Moreover, in experiment [8], the activity change % (negative = inhibition) is -11.2% (inactive). Moreover, the Potency result in experiment [9], in [10], in experiment [12], in experiment [13], in experiment [15] and in [16] was “inactive” each time. Also, the Potency result in experiment [17], in experiment [20] and in experiment [21] was “inactive” in each case. Besides, the activation in experiment [11] was 0.853% (inactive).
